# Several values for one entry are separate records, joined by “and”; a condition that tells them apart may be missing. Equal values may be shown once. Inconclusive results are not listed. Values without a mark were called inactive. Activity calls are given as the source filed them. Calls come from the whole dose curve; as a rule, active = well fitted inhibition curve with a large enough effect; inconclusive = small, poorly fitted or top-dose-only effect, or effect the other way; inactive = flat fitted curve, though single readings scatter.
# Test: qHTS Assay Multiplex Screening to Identify Dual Action Probes in a Cell Model of Huntington: Cytoprotection (Protease relase)
# Conditions: PC12 HttQ103 cells, Cytotox-Glo protease release, 40 h; series mostly up to 46.1 µM; activity change, negative = inhibition: at the top concentration
# From the text: NIH Chemical Genomics Center [NCGC]
# NIH Molecular Libraries Probe Production centers Network [MLPCN]
# Assay Submitter (PI): Wei Zheng
# Huntington's disease is a neurodegenerative disorder caused by a trinucleotide repeat expansion in Exon 1 of the Huntingtin gene. The CAG trinucleotide encodes glutamine and polyglutamine expansions cause cell death in selective areas of the brain. Huntington polyglutamine repeats have the tendency to form aggregates which are observable in later stages of the disease. The exact nature of the aggregates, whether toxic, protective, or insignificant, is unclear.
# A stable PC12 cell line containing a gene fusion of Exon 1 of the Huntingtin gene linked to GFP under the control of the inducible ecdysone promoter were used as the cell-based model of Huntington Disease for high throughput screening. Exon 1 of the Huntingtin gene contained an expansion of 103 polyglutamines (Q103) which, when expressed, caused cell death and distinct, bright GFP aggregates. The amount of cell death and the size and intensity of GFP aggregates increased over time and induction level. In the primary screen, cell death were quantified with a measurement of ATP content in the cells. A maximal 40-50% of cell death was observed when the Huntington gene was induced in this cell line.
# We optimized this assay in a homogeneous 1536 well format. A quantitative high throughput screen (qHTS) was conducted on the PC12 cells which were induced to express the toxic fusion construct. Small molecules which prevented cell death were considered hits, and were further studied. The present assay is an alternate assay for cytoprotection using Promega's Cytotox-Glo reagent.
# PC12 cells stably containing a construct with an ecdysone inducible promoter expressing GFP fused to the exon 1 of HTTQ103 (Huntington protein which containing a 103 ployglutamine expansion) were used.
# NCGC Assay Protocol Summary:
# Sequence, Parameter, Description
# 1, Reagent, 5 uL 1500 cells/well 1536 TC treated White clear bottom plate
# 2, Compound, 23 nL Tebufenozide inducer (100 nM final) to all columns
# 3, Compound, 23 nL 40 uM to 0.5 nM Libraries
# 5, Reagent, 2 ul Promega's Cytotox-Glo assay reagent
# 6, Detector, 4 sec integration with a Viewlux Luminescent
# Media consisted of phenol red free DMEM + 5% equine serum (Hyclone # SH30072.03 ), 5% supplemented Bovine Calf Serum (Hyclone # SH30074.03 ), 1x pen/strep, no G418
Structure (SMILES),"activity change, negative = inhibition",Potency
O=c1c2ccccc2nnn1CSc1ncnc2ccccc12,-15.1%,–
COc1ccccc1-n1nnnc1S(=O)(=O)Cc1ccc(Cl)cc1,–,14.1 µM (active)
Cc1cccc(-c2csc3ncnc(Sc4nnnn4C)c23)c1,–,14.1 µM (active)
O=C(Nc1nc(-c2ccc(-c3ccccc3)cc2)cs1)C1CCCO1 (stereo not given),–,11.2 µM (active)
COc1ccccc1-c1nnc(Sc2nc([N+](=O)[O-])nn2C)o1,–,12.6 µM (active)
Cn1nnnc1Sc1ncnc2scc(-c3ccccc3F)c12,–,12.6 µM (active)
CN1C(=O)NC(NC(=O)c2cccs2)(C(F)(F)F)C1=O (stereo not given),-6.9%,–
Cn1nnnc1Sc1ncnc2scc(-c3ccc(-c4ccccc4)cc3)c12,–,10 µM (active)
COc1ccc(CNC(=O)CN(C(=O)CCC(=O)Nc2ccccn2)c2ccccc2OC)cc1,-2.31%,–
Cn1nnnc1Sc1ncnc2scc(-c3ccc4ccccc4c3)c12,–,10 µM (active)
N#CCCn1c(Cl)nc2ccccc21,-0.576%,–
Cc1cccc(OCc2nc(C)cc(=O)[nH]2)c1,–,10 µM (active)
Cn1nnnc1Sc1ncnc2scc(-c3cnc(N)nc3)c12,–,11.2 µM (active)
O=C(N/N=C/c1ccc(O)c(O)c1)c1ccc(CSc2cccc3cccnc23)cc1,–,8.91 µM (active)
COc1c(F)c(F)c(C(=O)Nc2ccc3oc(-c4ccncc4)nc3c2)c(F)c1F,-1.81%,–
COC(=O)CNC(=O)C1CCN(C(=O)OCc2ccccc2)CC1,–,1.41 µM (active)
CCc1nc(SCC(=O)N2CCCC2)c2ccccc2n1,-6.46%,–
CCC(=O)OCCCCCCOc1ccc(C(=O)O)cc1,–,0.891 µM (active)
COc1ccc(C2=Nc3cc(C)ccc3OC2)cc1,–,11.2 µM (active)
Cc1[nH]nc2c1C(c1cccc(O)c1)C1=C(CC(C)(C)CC1=O)N2 (stereo not given),3.18%,–

Structure (SMILES),"activity change, negative = inhibition",Potency
CN1C(=O)CC(Sc2ncccc2C(=O)O)C1=O (stereo not given),4.06%,–
COc1cc(NC(=O)COC(=O)[C@@H]2CCCN2S(=O)(=O)c2ccc(Cl)cc2)cc(OC)c1OC,11.8%,–
CC(C(=O)O)c1ccc(CC2CCCC2=O)cc1 (stereo not given),-16.1%,–
Cn1nnnc1Sc1ncnc2scc(-c3ccccc3C#N)c12,–,15.8 µM (active)
Fc1ccc(N2CCN(c3ncnc4nc[nH]c34)CC2)cc1,–,4.47 µM (active)
C=CCC(=O)OCCCCCCOc1ccc(C(=O)O)cc1,–,1.41 µM (active)
N#Cc1ccsc1NC(=O)CSc1ncnc2ccccc12,5.84%,–
Cn1nnnc1Sc1ncnc2scc(-c3cccc(S(C)(=O)=O)c3)c12,–,7.08 µM (active)
O=C(CNc1ccc(Oc2ccccc2)cc1)N1CCOCC1,–,14.1 µM (active)
Cn1nnnc1Sc1ncnc2scc(-c3ccccc3S(C)(=O)=O)c12,-11.7%,–
COc1ccc(-c2[nH]ncc2-c2ccc3c(c2)OCCO3)c(O)c1,–,15.8 µM (active)
Cn1nnnc1Sc1ncnc2scc(-c3ccc4c(c3)OCO4)c12,–,10 µM (active)
Cn1nnnc1Sc1ncnc2scc(-c3ccc(C#N)cc3)c12,–,8.91 µM (active)
O=C(O)c1cccc(COc2ccc(CO)cc2Cl)c1,–,0.501 µM (active)
N#Cc1c(C(F)(F)F)cc(-c2ccc(Cl)cc2)[nH]c1=O,–,4.47 µM (active)
Cn1nnnc1Sc1ncnc2scc(-c3ccccc3C(F)(F)F)c12,–,20 µM (active)
O=C(NCc1ccco1)c1cc2ccc(O)cc2oc1=O,–,2.82 µM (active)
Oc1ccc(/C=C/c2cc(O)cc(O)c2)cc1,–,2.24 µM (active)
O=C1Cc2c([nH]c3ccc(Br)cc23)-c2ccccc2N1,–,2.24 µM (active) and 3.55 µM (active)
NC(=O)C1CCN(CCC(=O)Nc2ccc(Br)cc2)CC1,-9%,–

# — PubChem BioAssay AID2669 (National Center for Advancing Translational Sciences (NCATS), 2010)
